Data taken from PubChem BioAssay (NCI).
Compounds without any hit were thinned out: in the full panel of roughly 79,000, 15% have a hit. Unmarked numbers belong to inactive results. Activity calls are given as the source filed them. No stated cut-off is given here; in the data, active means growth inhibition above about 70%; inactive means the rest.

Assays:
[1] = NCI Yeast Anticancer Drug Screen. Data for the rad50 strain (AID 155);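 further: 0% = growth of vehicle-only cultures of the same strain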; details: S. cerevisiae rad50 strain growth inhibition, hits give high values
How it was run: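 Relative growth inhibition (compound vs vehicle) was measured in yeast with a defined repair-gene alteration.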

[2] = NCI Yeast Anticancer Drug Screen. Data for the mec2-1 strain (AID 157); details: S. cerevisiae mec2-1 strain, hits give high values
How it was run: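 Vehicle-treated cultures served as reference for growth inhibition of compound-exposed mec2-1 yeast.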

[3] = NCI Yeast Anticancer Drug Screen. Data for the sgs1 mgt1 strain (AID 161);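 further: 0% = growth of cultures given vehicle only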; details: S. cerevisiae sgs1 mgt1 strain, hits give high values
How it was run: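 Genetically altered yeast, compound exposure, growth inhibition relative to vehicle.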

[4] = NCI Yeast Anticancer Drug Screen. Data for the cln2 rad14 strain (AID 165);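 further: 0% = growth equal to vehicle treated cultures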; details: S. cerevisiae cln2 rad14 strain, hits give high values
How it was run: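 Each compound was tested on cln2 rad14 yeast. Inhibition of growth was calculated against vehicle-exposed controls.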

[5] = NCI Yeast Anticancer Drug Screen. Data for the bub3 strain (AID 167); details: S. cerevisiae bub3 mutant strain, hits give high values
How it was run: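 Screening used yeast with an engineered genetic alteration affecting cell cycle control. Compound-exposed cultures were compared with vehicle cultures, and reduced growth was taken as inhibition.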

[6] = NCI Yeast Anticancer Drug Screen. Data for the mlh1 rad18 strain (AID 175); details: S. cerevisiae mlh1 rad18 strain growth inhibition, hits give high values
How it was run: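 Vehicle-treated cultures served as the reference for growth inhibition in a yeast strain carrying DNA damage repair alterations exposed to each compound.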

[7] = at 5.0 µM (retest, dose inferred, filed as 0.5)
[8] = at 50.0 µM (retest, dose inferred, filed as 5.0)

| Compound | growth inhibition [1, 7] | growth inhibition [1, 8] | growth inhibition ([1]; at 50.0 µM) | growth inhibition [2, 7] | growth inhibition [2, 8] | growth inhibition ([2]; at 50.0 µM) | growth inhibition [3, 7] | growth inhibition [3, 8] | growth inhibition ([3]; at 50.0 µM) | growth inhibition [4, 7] | growth inhibition [4, 8] | growth inhibition ([4]; at 50.0 µM) | growth inhibition [5, 7] | growth inhibition [5, 8] | growth inhibition ([5]; at 50.0 µM) | growth inhibition [6, 7] | growth inhibition [6, 8] | growth inhibition ([6]; at 50.0 µM) |
| --- | --- | --- | --- | --- | --- | --- | --- | --- | --- | --- | --- | --- | --- | --- | --- | --- | --- | --- |
| Cc1ccc(O)c(N=Nc2ccc(Cl)cc2)c1 | 0% | 2% | -3.95% | 4% | -2% | -1.95% | -3% | 17% | -20.8% | 1% | -8% | 7.2% | 1% | -8% | 4.4% | -3% | -1% | -23.2% |
| Nc1ccc(/C=C2/c3ccccc3-c3nc4ccccc4cc32)cc1 | 3% | 87% (active) | 78.9% (active) | 0% | 63% | 15.6% | -4% | 77% (active) | 59.9% | -4% | 33% | 5% | -1% | 57% | 6.8% | 1% | 85% (active) | 52.1% |
| O=C(N/C(=C\c1ccc(Cl)cc1)c1nc2ccccc2s1)c1ccccc1 | 34% | 95% (active) | 98.3% (active) | 32% | 97% (active) | 98.1% (active) | 54% | 97% (active) | 98.8% (active) | 15% | 96% (active) | 98% (active) | 30% | 97% (active) | 96.7% (active) | 28% | 95% (active) | 97.8% (active) |
| N#CC1Sc2ccccc2N1C(=O)Oc1ccccc1 (stereo not given) | 3% | 98% (active) | 98.8% (active) | 0% | 98% (active) | 98.7% (active) | 5% | 98% (active) | 98.8% (active) | 3% | 97% (active) | 98.2% (active) | 15% | 98% (active) | 99.1% (active) | 5% | 98% (active) | 98.8% (active) |
| CCOP(=O)(OCC)OC1c2[nH]ccc2-c2cc(C(=O)OC)[nH]c2C1OC (stereo not given) | 3% | 11% | 12.5% | 0% | 10% | 25.9% | -3% | 17% | 83.2% (active) | -6% | 6% | 5.9% | 3% | -2% | 21.5% | -5% | 15% | 61.4% |
| CC1(CO)CCCC2(C)C1CCC1CC3C=CC12C1C(=O)OC(=O)C31 (stereo not given) | 41% | 79% (active) | 84.1% (active) | 25% | 77% (active) | 61.2% | 12% | 86% (active) | 24.6% | 30% | 82% (active) | 27.8% | 23% | 89% (active) | 62.2% | 36% | 88% (active) | 79.5% (active) |
| CN(C)N=Nc1ccc(NC(N)=O)cc1 | 33% | 78% (active) | 43.8% | 16% | 43% | 65.3% | 38% | 45% | 12.6% | 38% | 51% | 23.3% | 42% | 50% | 67.7% | 25% | 58% | 81.2% (active) |
| Cc1cccc(N2C(c3ccccc3)c3ccc(C)cc3NS2=O)c1 (stereo not given) | 2% | -1% | 98.7% (active) | 2% | -2% | 98.8% (active) | 1% | -2% | 99.1% (active) | 1% | 1% | 98.7% (active) | -2% | -1% | 99.2% (active) | -4% | -7% | 99.2% (active) |
| C1CCC(C2CCC(N3CCCCC3)CC2)CC1 (stereo not given) | 60% | 78% (active) | 85% (active) | 45% | 77% (active) | 51.4% | 58% | 86% (active) | 82.3% (active) | 63% | 62% | 75.6% (active) | 63% | 84% (active) | 72.8% (active) | 67% | 87% (active) | 79.4% (active) |
| Cc1nn(C(=O)c2ccccc2O)c2c1C(c1ccc([N+](=O)[O-])cc1)SC(N)=N2 (stereo not given) | 6% | 81% (active) | 35.5% | -4% | 80% (active) | 47% | -1% | 89% (active) | 69.5% | -8% | 36% | 12.3% | -8% | 71% (active) | 91.2% (active) | 10% | 96% (active) | 53.4% |
| CC(=O)OC/C=C/CCCOC(C)=O | -15% | 4% | 77.8% (active) | -12% | -17% | 64.3% | -7% | 5% | 84% (active) | 38% | 31% | 77.9% (active) | 17% | 19% | 80.3% (active) | 5% | -5% | 62.6% |
| NNc1c(F)c(F)c(-c2c(F)c(F)c(NN)c(F)c2F)c(F)c1F | 42% | 71% (active) | 87.6% (active) | 38% | 68% | 89.2% (active) | 23% | 98% (active) | 91.5% (active) | 48% | 99% (active) | 89.8% (active) | 43% | 98% (active) | 90.1% (active) | 39% | 59% | 86.8% (active) |
| CC(=O)Nc1ccc(Nc2ccc(C(=C3C=CC(=[N+](C)CCC#N)C=C3)c3ccc(N(C)CCC#N)cc3)cc2)cc1 | 11% | 64% | 8.4% | 13% | 77% (active) | 47.7% | 44% | 83% (active) | 58.4% | 41% | 83% (active) | 55.5% | 45% | 77% (active) | 59.5% | 15% | 72% (active) | 45% |
| N#CCN1CCCCCc2ccccc21 | -4% | -3% | -26.6% | 0% | -18% | -12.7% | -29% | -29% | -3.15% | 9% | -1% | 11.2% | -14% | -32% | -3.2% | -18% | -18% | -7.65% |
| Nc1nc2ccccc2cc1C(=O)O | -162% | -150% | -2.25% | -49% | -47% | 19.3% | -61% | -55% | -7.95% | -54% | -48% | 63.5% | -69% | -70% | 12.5% | -140% | -107% | 3.9% |
| O=C1C2=C(c3ccccc31)C(c1ccccc1Cl)NC(=S)N2 (stereo not given) | -5% | 11% | 82.2% (active) | -11% | 13% | 39.3% | -18% | -4% | 78.5% (active) | 20% | 40% | 63.4% | 14% | 60% | 70% (active) | -8% | 40% | 74.8% (active) |
| CCc1cc2c(c3[nH]ccc13)[C@@H](C)C[C@H]2C | -3% | 99% (active) | 73% (active) | 3% | 99% (active) | 84.2% (active) | 0% | 99% (active) | 84.8% (active) | -3% | 98% (active) | 84.3% (active) | 9% | 98% (active) | 91.5% (active) | 2% | 99% (active) | 88.5% (active) |
| CCOc1ccc2c(c1)[n+]([O-])c(-c1ccccc1)c(N)[n+]2[O-] | 23% | 98% (active) | 99.2% (active) | 28% | 99% (active) | 99.3% (active) | 27% | 99% (active) | 99.2% (active) | 37% | 98% (active) | 98.6% (active) | 69% | 99% (active) | 99.1% (active) | 66% | 98% (active) | 98.8% (active) |
| S=C(NC/C(Br)=C/Br)Nc1cccc2ccccc12 | -30% | 99% (active) | 86% (active) | -18% | 99% (active) | 89.8% (active) | -21% | 99% (active) | 85.6% (active) | -5% | 99% (active) | 88.8% (active) | -25% | 99% (active) | 90.7% (active) | -13% | 99% (active) | 81.3% (active) |
| COc1ccc(C(=O)CC(=O)c2ccccc2)cc1 | 1% | 99% (active) | -6.2% | -1% | 99% (active) | 17.8% | 2% | 99% (active) | 20.4% | -15% | 99% (active) | -17.3% | 24% | 99% (active) | 80% (active) | 0% | 99% (active) | 14.1% |
